Eya2 inh: Eya2 (human) phosphatase inhibition; O00167; recombinant Eya2, OMFP fluorescence dephosphorylation (OMFP is methylfluorescein phosphate); Potency, µM (highest dose often 76.9 µM), inactives show at the highest dose activity, negative = inhibition, hits mostly inhibitors; 330,000 compounds, 0.006% hits; AID 488837; further: potency means the concentration at half of the fitted maximal effect; on the % scale 0 is the no-effect control and ±100 the full control effect
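Eya2 (0.2 uM) preincubated 10 min at ambient with compound, then OMFP substrate added at 50 uM; 10 min reaction in 50 mM HEPES pH 7.5, 50 mM NaCl, 5 uM MgCl2, 0.05% BSA, 1 mM DTT. Fluorescence read at Ex 485/Em 525 nm.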
CtBP-E1A inh: blocks the CtBP interaction with E1A; 340,000 compounds, 0.49% hits; activity change, % (concentration not given with the values); AlphaScreen GST-E1A/His-CtBP binding, 1536-well; active compounds read low; AID 651724; in the data active means activity change below about -65%; inconclusive means mostly about -30% to -63%; further: on the % scale 0 is the no-effect control and ±100 the full control effect
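Steps: dispense buffer (Tris pH 8.0, NaCl 300 mM, TCEP 1 mM, BSA, Tween 20); add 5X protein mix (GST-E1A, His-CtBP, 125 nM each); pin 23 nL compound; 2 h at 37 °C, dark; add 5X beads (50 ug/mL); 1 h; read.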
GALK inhibitor: blocks human galactokinase activity; Potency, µM (doses to about 57.5 µM), for the others: at the top dose activity change, negative = inhibition, actives largely listed as inhibitors; 270,000 compounds, 0.007% hits; Purified GALK, Kinase-Glo residual ATP luminescence; P51570; further: potency means the concentration at half of the fitted maximal effect; on the % scale 0 is the no-effect control and ±100 the full control effect
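5 nM enzyme, 35 uM ATP, 100 uM galactose, 20 mM HEPES pH8.0, 5 mM MgCl2; 1 h RT; residual ATP by Kinase-Glo Plus luminescence, qHTS format.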
Six1-Eya2 blk: inhibitors of human Six1/Eya2 interaction | Q15475+O00167 | AlphaScreen GST-Six1/His-Eya2 binding, biochemical; active compounds read low | activity change, % (no concentration beside the values) | 360,000 compounds, 0.56% hits | AID 651725; in the data active means activity change below about -65%; inconclusive means mostly about -30% to -63%; further: on the % scale 0 is the no-effect control and ±100 the full control effect
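GST-Six1 + His-Eya2 (5X stock: 250/500 nM); Tris pH 8.0, 300 mM NaCl, 0.05% BSA, 0.02% Tween 20; GSH donor/Ni acceptor beads; 1 h 37 °C dark; AlphaScreen readout.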
TrxR1 substrate: is turned over as a substrate by rat TrxR1; Potency, µM (top dose mostly 114 µM), without a hit: at the highest dose activity change, negative = substrate turnover; purified TrxR1 substrate turnover, NADPH consumption readout; O89049; 390,000 compounds, 0.01% hits; AID 588456; further: potency means the concentration at half of the fitted maximal effect; on the % scale 0 is the no-effect control and ±100 the full control effect; nearly all actives have a fitted effect of over 50% in size
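Rat TrxR1, dispensed at 90 nM, was prereduced with 400 uM NADPH (final) for 5 min at ~22 deg C, then incubated with compound 15 min before 400 uM selenite. A first-read NADPH fluorescence drop versus no-compound background flagged substrates.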
rTrxR1 inhibitor: blocks rat thioredoxin reductase 1. recombinant rTrxR1, NADPH fluorescence consumption, selenite substrate. O89049. Potency, µM (doses to about 114 µM), inactives show at the top dose activity change, negative = inhibition, most hits filed as inhibitors. 390,000 compounds, 1% hits; further: potency means the concentration at half of the fitted maximal effect; on the % scale 0 is the no-effect control and ±100 the full control effect; nearly all actives have a fitted effect of over 65% in size
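Rat TrxR1 (90 nM in the dispensed reagent) was pre-reduced with 400 uM NADPH for 5 min at room temperature, then incubated with compound for 15 min. After 400 uM selenite was added, NADPH fluorescence (Ex 340/Em 450 nm) was followed for 8 min.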
TRb-SRC2 inh: TRb-SRC2 (human) interaction inhibition. AlphaScreen TRb LBD-SRC2 peptide binding, luminescence. shares compounds with rTrxR1 inhibitor. Potency, µM. 30 compounds, 50% hits. AID 2444; calls by dose curve
HepG2 tox: reduces HepG2 viability in TRb-SRC2 counter-screen; shares compounds with rTrxR1 inhibitor; AID 2447; HepG2 viability, ATP luminescence (CellTiter-Glo), 72 h; Potency, µM; 40 compounds, 50% hits; calls by dose curve
AR SRC2 FP: selectivity of TRb-SRC2 inhibitors: human androgen receptor-SRC2 inhibition; shares compounds with rTrxR1 inhibitor; AR-LBD Tx-SRC2-3 fluorescence polarization, 3 h; calls only; 25 tested, under 10 active; call rule not given here
PPARg DRIP2 FP: disrupts human PPARgamma binding to DRIP-2 peptide; Potency, µM; 25 tested, under 10 active; AID 2449; shares compounds with rTrxR1 inhibitor; PPARg LBD / Texas Red DRIP-2 peptide, fluorescence polarization, 3 h; calls by dose curve
Target sequence (P37231 whole entry, looked up, the tested form may be a part): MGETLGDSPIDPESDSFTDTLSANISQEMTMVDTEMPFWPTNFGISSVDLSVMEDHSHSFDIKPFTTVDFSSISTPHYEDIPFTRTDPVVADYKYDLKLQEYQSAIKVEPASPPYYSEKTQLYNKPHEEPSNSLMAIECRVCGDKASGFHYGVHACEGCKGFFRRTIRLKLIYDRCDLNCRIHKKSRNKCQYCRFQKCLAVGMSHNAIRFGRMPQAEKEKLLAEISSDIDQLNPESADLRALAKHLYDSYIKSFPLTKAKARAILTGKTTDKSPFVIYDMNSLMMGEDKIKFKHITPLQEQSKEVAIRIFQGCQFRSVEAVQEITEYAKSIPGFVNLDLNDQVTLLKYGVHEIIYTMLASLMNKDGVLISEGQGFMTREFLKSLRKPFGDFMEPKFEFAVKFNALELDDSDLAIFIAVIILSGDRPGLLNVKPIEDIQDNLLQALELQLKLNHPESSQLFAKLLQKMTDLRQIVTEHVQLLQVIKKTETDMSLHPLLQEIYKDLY
VDR-SRC2 FP sel: disrupts human vitamin D receptor binding to SRC2 peptide | shares compounds with rTrxR1 inhibitor | VDR LBD/SRC2-3 peptide, fluorescence polarization, 3 h | Potency, µM | 25 tested, under 10 active | AID 2455; calls by dose curve
TRb SRC2 FluoFP: confirmation of human TRb-SRC2 interaction inhibitors | TRb LBD / fluorescein-SRC2 peptide, fluorescence polarization | AID 2487 | shares compounds with rTrxR1 inhibitor | Potency, µM | 20 tested, under 10 active; call rule not given here
Active calls of the source: *; [ ] = remark or other dose. An excerpt weighted towards active compounds, which were near 1.5% of everything screened. Unless noted, the call rests on the fitted dose curve; in most records, active means well fitted curve in the direction sought with a large enough effect; inconclusive means small, poorly fitted or top-dose-only effect, or another doubt; inactive means no such curve, though single readings can be large; an effect the other way counts as inactive or inconclusive.

Screening Cc1cccc(NS(=O)(=O)c2ccc3c(c2)CCN3C(=O)C2CC2)c1C returned TrxR1 substrate -2.6% and rTrxR1 inhibitor 15.6%.
`Cc1ccc(C)c(NC(=O)Cn2c(=O)n(Cc3ccc4c(c3)OCO4)c(=O)c3oc4ccccc4c32)c1` gave TrxR1 substrate 0.9% and rTrxR1 inhibitor 24.3%.
`COC(CN(C)C(C(=O)NC1CCCCC1)c1ccccc1)OC` (stereo not given) gave Eya2 inh 21.9%, CtBP-E1A inh -1.4, GALK inhibitor -0.9%, Six1-Eya2 blk 1.3, TrxR1 substrate 6.0% and rTrxR1 inhibitor 19.8%[57.1 µM].
Screening CC(=O)c1cccc(NC(=O)C(C)OC(=O)c2ccc(S(C)(=O)=O)c([N+](=O)[O-])c2)c1 (stereo not given) returned TrxR1 substrate 1.1%, rTrxR1 inhibitor 7.08µM*, TRb-SRC2 inh 39.9µM*, HepG2 tox inconclusive, AR SRC2 FP inactive, PPARg DRIP2 FP inconclusive, VDR-SRC2 FP sel inconclusive and TRb SRC2 FluoFP 61.9µM*.
CC1(C)C2CCC1(C)C(NC(=O)COC(=O)c1ccc(S(C)(=O)=O)c([N+](=O)[O-])c1)C2 (stereo not given) was read as TrxR1 substrate -2.2%, rTrxR1 inhibitor 3.55µM*, TRb-SRC2 inh 6.8µM*, HepG2 tox 23.4µM*, AR SRC2 FP inactive, PPARg DRIP2 FP inactive, VDR-SRC2 FP sel 40µM* and TRb SRC2 FluoFP 3.3µM*.
Screening O=C(NCCc1ccc(Cl)cc1)C(=O)NCC(c1ccco1)S(=O)(=O)c1ccc(Cl)cc1 (stereo not given) returned TrxR1 substrate 3.5%[57.1 µM] and rTrxR1 inhibitor -19.6%[57.1 µM].
For CC(=O)C1=C(C)OC(N)=C(C#N)C1c1cc2cccc(C)c2nc1Cl (stereo not given) the results were Eya2 inh -2.5%, CtBP-E1A inh -4.1, Six1-Eya2 blk 0.1, TrxR1 substrate 6.4% and rTrxR1 inhibitor -10.6%.
Screening CCN(Cc1ccccc1)C(=O)c1cc2c(s1)-c1c(C)cccc1OC2 returned TrxR1 substrate 167.5% and rTrxR1 inhibitor 118.1%.
`Cc1c(C#N)c(NC(=O)CCl)n(Cc2ccc(F)cc2)c1C` gave Eya2 inh 4.8%, CtBP-E1A inh -5.0, GALK inhibitor -1.5%, Six1-Eya2 blk 2.4, TrxR1 substrate 2.8% and rTrxR1 inhibitor inconclusive.
Screening Clc1ccc2nc(Nc3ccccc3Cl)nc(-c3ccccc3)c2c1 returned TrxR1 substrate 17.7% and rTrxR1 inhibitor 27.9%.
CCN(CC)c1ccc(/C=N/NC(=O)OC)c(O)c1 was read as Eya2 inh 3.3%, CtBP-E1A inh -13.7, GALK inhibitor -2.3%, Six1-Eya2 blk -18.9, TrxR1 substrate -10.5% and rTrxR1 inhibitor -21.8%.
For Cc1cccc(CSc2nn3c(=O)c(C)nnc3s2)c1 the results were Eya2 inh -2.5%, CtBP-E1A inh -1.5, GALK inhibitor 2.4%, Six1-Eya2 blk -0.2, TrxR1 substrate -8.0% and rTrxR1 inhibitor -9.8%.
O=C(COC(=O)c1ccc2ncsc2c1)NC(=O)C1CCCCC1 was read as TrxR1 substrate -0.8%, rTrxR1 inhibitor 7.4%, TRb-SRC2 inh inactive, HepG2 tox 20.3µM* and TRb SRC2 FluoFP inactive.
`Cc1cc(C(=O)OCC(=O)NC(=O)C2CCCCC2)ccc1[N+](=O)[O-]` gave TrxR1 substrate -2.0%, rTrxR1 inhibitor 2.7%, TRb-SRC2 inh inactive, HepG2 tox inconclusive and TRb SRC2 FluoFP inactive.
`CC(=O)Nc1cccc(C(=O)OCC(=O)NC(=O)C2CCCCC2)c1` gave TrxR1 substrate -1.9%, rTrxR1 inhibitor -1.3%, TRb-SRC2 inh inactive, HepG2 tox inactive and TRb SRC2 FluoFP inactive.
For CCOc1ccc(CN2C(=O)c3ccccc3Sc3ccc(C(=O)NC4CCC(C)CC4)cc32)cc1 (stereo not given) the results were TrxR1 substrate -5.6% and rTrxR1 inhibitor 4.1%.
`CS(=O)(=O)c1ccc(C(=O)OCC(=O)NC(=O)C2CCCCC2)cc1[N+](=O)[O-]` gave Eya2 inh -5.3%, GALK inhibitor -0.9%, Six1-Eya2 blk -20.7, TrxR1 substrate 21.7%, rTrxR1 inhibitor 3.16µM*, TRb-SRC2 inh 0.6µM*, HepG2 tox 22.9µM*, AR SRC2 FP inactive, PPARg DRIP2 FP 22.4µM*, VDR-SRC2 FP sel inactive and TRb SRC2 FluoFP 10.7µM*.
For CCn1cc2nc(SCc3cc(C)ccc3C)n(CCc3ccccc3)c(=O)c2n1 the results were TrxR1 substrate 6.4%[57.1 µM] and rTrxR1 inhibitor 31.4%[57.1 µM].
Screening O=C(COC(=O)c1ccc(C(F)(F)F)cc1)NC(=O)C1CCCCC1 returned TrxR1 substrate -3.4%, rTrxR1 inhibitor 21.7%, TRb-SRC2 inh inactive, HepG2 tox inactive and TRb SRC2 FluoFP inactive.

Screening data deposited in PubChem BioAssay by National Center for Advancing Translational Sciences (NCATS).
